The nature of experiment [1]: P-glycoprotein substrates identified in KB-8-5-11 adenocarcinoma cell line, qHTS therapeutic library screen (AID 1346987). Also: nearly all actives have a fitted effect of over 65% in size. As to activity change, negative = cytotoxicity: series mostly up to about 44 µM. In outline:
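In this qHTS, P-gp-rich KB-8-5-11 cells received library compounds across a concentration range. Viability was quantified by luminescence after 72 h at 37 degree C.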
In general terms: In qHTS, concentration-response curves come from the screen itself.

Experiment [2] relates to Zika virus NS2B-NS3 protease (unlinked complex). Briefly: Primary screen GU Rhodamine qHTS for Zika virus inhibitors: Unlinked NS2B-NS3 protease assay (AID 1347159). Also: nearly all actives have a fitted effect of over 60% in size. Also: potency is read from the fitted curve at half-maximal effect. An outline of the steps: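 Enzyme 25 nM in Tris-HCl pH 8.0 + 0.01% Tween 20; compounds up to 114 microM, 15 min RT dark; + Rhod110 substrate 1.5 microM; read t0 and 15 min; delta fluorescence → % inhibition → 4-parameter Hill fit.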

For experiment [3], the system named is Zika virus NS2B-NS3 protease (linked construct). Briefly: Primary screen NINDS Rhodamine qHTS for Zika virus inhibitors (AID 1347160). Also: nearly all actives have a fitted effect of over 55% in size. Also: potency is read from the fitted curve at half-maximal effect. In outline: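 Enzyme (25 nM, linked NS2B-NS3) was preincubated 15 min with compound in 10 mM Tris-HCl pH 8.0, 0.01% Tween 20. Rhodamine110 substrate (1.5 microM) was then added and fluorescence read at start and after 15 min.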

Results filed as inconclusive are left out. Values without a mark were called inactive. Active and inactive are the calls of the source. Calls follow the shape of the dose curve; as a rule, active = well fitted curve in the direction sought with a large enough effect; inconclusive = small, poorly fitted or top-dose-only effect, or another doubt; inactive = no such curve, though single readings can be large; an effect the other way counts as inactive or inconclusive.
% is scaled to controls: 0 for no effect and ±100 for the full control effect.

Take `C[C@@H]1O[C@@H](O[C@H]2[C@H](OC(=O)[C@]34CCC(C)(C)C[C@H]3C3=CCC5[C@@]6(C)CC[C@H](O[C@@H]7O[C@H](CO[C@@H]8OC[C@H](O)[C@H](O)[C@H]8O)[C@@H](O)[C@H](O)[C@H]7O)C(C)(C)C6CC[C@@]5(C)[C@]3(C)C[C@H]4O)OC[C@@H](O)[C@@H]2O)[C@H](O)[C@H](O[C@@H]2OC[C@](O)(CO)[C@H]2O)[C@H]1O[C@@H]1OC[C@H](O)[C@H](O[C@@H]2OC[C@@H](O)[C@H](O)[C@H]2O)[C@H]1O` (some centres not stated): in experiment [1], the activity change, negative = cytotoxicity is 5.27% [at 9.29 µM]. Further, the activity change, negative = inhibition in experiment [2] is -5.76% [at 19.1 µM]. Also, the outcome in experiment [3] was “inactive [at 10.7 µM]”.
With `COc1ccc(NC(=O)c2ccc(-c3ccc(C(N)=O)cc3C)cc2)cc1N1CCN(C)CC1`, the Potency entry in experiment [1], in experiment [2] and in experiment [3] was “inactive” each time.
With `C/C(CO)=C1/CCC23COC(C2)C(O)(C(=O)O)CCC13` (configuration not stated), the Potency entry in experiment [1], in experiment [2] and in experiment [3] was “inactive” each time.
As for `Cc1ccccc1N1CCN(S(=O)(=O)C[C@]23CC[C@H](C[C@@H]2NC(=O)[C@@H](N)CCS(C)(=O)=O)C3(C)C)CC1`, the Potency result in experiment [1], in experiment [2] and in experiment [3] was “inactive” throughout.
As for `Fc1cccc(CN(C2=NCCN2)c2c(Cl)cccc2Cl)c1`, the Potency result in experiment [1], in experiment [2] and in experiment [3] was “inactive” in each case.
On to `CCCCOc1nc(N)c2c(n1)N(Cc1cccc(CN3CCCC3)c1)CC(=O)N2`, for which the Potency entry in experiment [1], in experiment [2] and in experiment [3] was “inactive” in each case.
For `N#Cc1cc(-c2n[nH]c(-c3ccncc3)n2)ccn1`, the Potency entry in experiment [1], in experiment [2] and in experiment [3] was “inactive” throughout.
Consider `C=C1C(OC(C)=O)C(=O)C2C(C)(C)C(O)CCC2(C)C1CC(OC(C)=O)/C(C)=C/COC(C)=O` (configuration not stated), for which the Potency result in experiment [1], in experiment [2] and in experiment [3] was “inactive” in each case.
As to `COC(=O)CCC1(C)C(C(C)(C)O)C(O)CC2(C)Oc3c(C)c4c(c(OC)c3CC21)C(=O)OC4` (configuration not stated), the Potency entry in experiment [1], in experiment [2] and in experiment [3] was “inactive” in each case.
With `C=CC1(C)CC=C2C(CCC3C(C)(C(=O)O)CCCC23C)C1` (configuration not stated), in experiment [1], the Potency result is “inactive”. The Potency in experiment [2] was 5.62 µM (active); in experiment [3], 14.1 µM (active).
In the case of `CC1(C)CC[C@]2(C(=O)O[C@@H]3O[C@H](CO)[C@@H](O)[C@H](O)[C@H]3O)CC[C@]3(C)C(=CCC4[C@@]5(C)CC[C@H](O[C@@H]6O[C@H](C(=O)O)[C@@H](O[C@@H]7O[C@H](CO)[C@@H](O)[C@H](O)[C@H]7O)[C@H](O)[C@H]6O[C@@H]6O[C@H](CO)[C@@H](O)[C@H](O)[C@H]6O)C(C)(C)C5CC[C@]43C)C2C1` (some centres not stated), the outcome in experiment [1] was “inactive [at 9.29 µM]”. Besides, the Potency entry in experiment [2] and in experiment [3] was “inactive” throughout.
For `C=C1C[C@]23C[C@H]1CC[C@H]2[C@]1(C)CC[C@H](O)[C@@](C)(C(=O)O)[C@H]1[C@@H]3C(=O)O`, the Potency result in experiment [1], in experiment [2] and in experiment [3] was “inactive” throughout.
For `C=C1CC2C3(C)C=CC(=O)OC(C)(C)C3CC(OC(C)=O)C2(C)C2C(=O)OC(C)C(=O)C12C` (configuration not stated), the Potency entry in experiment [1], in experiment [2] and in experiment [3] was “inactive” each time.
In the case of `CC(C)C1C(OC(=O)/C=C/c2ccccc2)CC2(C)OC2CCC2(C)OC2C1O` (configuration not stated), the Potency result in experiment [1], in experiment [2] and in experiment [3] was “inactive” in each case.
Turning to `COc1cc(/C=C/CO[C@@H]2O[C@H](CO)[C@@H](O)[C@H](O)[C@H]2O)cc(OC)c1O[C@@H]1O[C@H](CO)[C@@H](O)[C@H](O)[C@H]1O`, the Potency result in experiment [1], in experiment [2] and in experiment [3] was “inactive” each time.
Consider `CC1(C)CC[C@]2(C(=O)O[C@@H]3O[C@H](CO[C@@H]4O[C@H](CO)[C@@H](O)[C@H](O)[C@H]4O)[C@@H](O)[C@H](O[C@@H]4O[C@H](CO)[C@@H](O)[C@H](O)[C@H]4O)[C@H]3O)[C@H](O)C[C@]3(C)C(=CCC4[C@@]5(C)CC[C@H](O[C@@H]6OC[C@@H](O)[C@H](O)[C@H]6O)[C@@](C)(C(=O)O)C5CC[C@]43C)[C@@H]2C1` (some centres not stated), for which the outcome in experiment [1] was “inactive [at 9.29 µM]”. For the same molecule, the Potency result in experiment [2] and in experiment [3] was “inactive” each time.
For the molecule `Cc1nc(-c2cccnc2)sc1C(=O)Nc1ccccc1-c1cn2c(CN3CCOCC3)csc2n1`, the Potency entry in experiment [1], in experiment [2] and in experiment [3] was “inactive” each time.
As for `COC(=O)C1=COC(O[C@@H]2O[C@H](CO)[C@@H](O)[C@H](O)[C@H]2O)C2C(C)C(=O)CC12` (some centres not stated), the Potency result in experiment [1], in experiment [2] and in experiment [3] was “inactive” in each case.
With `CN1CCN(C2=Nc3ccccc3Nc3ccc(O)cc32)CC1`, the Potency result in experiment [1], in experiment [2] and in experiment [3] was “inactive” throughout.
On to `CC1(C)CC[C@]2(C(=O)O[C@@H]3O[C@H](CO)[C@@H](O)[C@H](O)[C@H]3O)CC[C@]3(C)C(=CCC4[C@@]5(C)CC[C@H](O[C@H]6O[C@H](CO)[C@@H](O)[C@H](O[C@@H]7O[C@H](CO)[C@@H](O)[C@H](O)[C@H]7O)[C@H]6O)C(C)(C)C5CC[C@]43C)[C@@H]2C1` (some centres not stated), for which, in experiment [1], the activity change, negative = cytotoxicity is 4.26% [at 9.29 µM]. Further, the Potency result in experiment [2] and in experiment [3] was “inactive” throughout.
For the molecule `C/C=C(\C)C(=O)OC[C@H]1O[C@@H](O[C@H]2[C@@H](O[C@H]3O[C@H](COC(=O)/C(C)=C/C)[C@@H](O)[C@H](O)[C@H]3O[C@@H]3O[C@H](COC(=O)/C(C)=C/C)[C@@H](O)[C@H](OC(=O)/C(C)=C/C)[C@H]3O)O[C@H](COC(=O)/C(C)=C/C)[C@@H](O)[C@@H]2O)[C@H](O)[C@@H](O)[C@@H]1O`, the activity change, negative = cytotoxicity in experiment [1] was 0.351% [at 9.29 µM]. The Potency entry in experiment [2] and in experiment [3] was “inactive” in each case.
Turning to `CC(C)N(CCCNC(=O)Nc1ccc(C(C)(C)C)cc1)C[C@H]1O[C@@H](n2ccc3c(N)ncnc32)[C@H](O)[C@@H]1O`, the Potency result in experiment [1], in experiment [2] and in experiment [3] was “inactive” in each case.
On to `CCC(C)C(=O)OC[C@H]1O[C@H](O[C@H]2O[C@H](CO)[C@@H](O)[C@H](O)[C@H]2O)[C@H](O)[C@@H](O)[C@@H]1O` (some centres not stated), for which the Potency entry in experiment [1], in experiment [2] and in experiment [3] was “inactive” each time.
As for `O=[N+]([O-])c1cc(Cl)ccc1S(=O)(=O)N1CCN(Cc2ccccc2)CC1`, the Potency result in experiment [1], in experiment [2] and in experiment [3] was “inactive” in each case.

For the origin of these results see PubChem BioAssay (NCATS).
